We go through 6 compounds from PubChem BioAssay.

Test [1] is described as follows: compounds binding Alexa647 anti-His antibody – biochemical, small-molecule microarray, 635 nm fluorescence, artefact control for SMM control protein annotation, primary screen (AID 1128).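 Further: score merges feature fluorescence with signal-to-noise for each printed compound spot.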 As to conditions: higher = more signal.
The test system of test [2] is Human papillomavirus type 1a E7 protein (residues 1-88). Description: HPV1a E7 small-molecule binders, primary screen, biochemical, small-molecule microarray, residues 1-88, 635 nm (AID 1129). To be noted: small-molecule microarray binding, fluorescence 635 nm; higher = more signal.
Test [3] deals with Focal adhesion kinase 1 (Homo sapiens) (UniProt Q05397). Description: PTK2 protein binding on printed compound slides – biochemical, small-molecule microarray, 635/667 nm fluorescence, BSA, DTT, primary screen (AID 1130).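 Further: composite of spot emission at 667 nm and signal to noise over triplicate slides.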 As to conditions: 635 nm fluorescence, higher = more signal.
Test [4] relates to Fibrinogen (Alexa647-labelled). Description: Alexa647-fibrinogen binding to printed small molecules – biochemical, small-molecule microarray, 635/667 nm fluorescence, artefact control for SMM control-protein annotation, profiling panel (AID 1131).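 Further: z-score merges 667 nm fluorescence with per-spot signal-to-noise over triplicate slides.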 As to conditions: fibrinogen-A647 binding fluorescence, higher = more signal.
In test [5] the target is Follistatin (Homo sapiens) (UniProt P19883). Description: FST protein binding to printed compounds – biochemical, small-molecule microarray, 635/667 nm fluorescence, primary screen (AID 1132). To be noted: 635 nm fluorescence, higher = more signal.
Test [6] deals with Fibroblast growth factor 2 (Homo sapiens) (UniProt P09038). Description: basic fibroblast growth factor binding to printed compounds – biochemical, small-molecule microarray, 635/667 nm fluorescence, primary screen (AID 1133). To be noted: FGF2, fluorescence 635/667, higher = more signal.
Test [7] in a line: JC-1 mitochondrial potential readout, lung cancer cells – cell-based, A549, JC-1 fluorescence, basal, 24 h, 100 nL, profiling panel (AID 1138).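 Further: A549 lung adenocarcinoma cells under basal conditions with no added stimulus; test concentration not given here.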 As to conditions: higher = more signal.
Test [8] has as its system Lefty1. Description: Lefty1 protein binding to printed compounds – biochemical, small-molecule microarray, 635/667 nm fluorescence, primary screen (AID 1139). As to conditions: fluorescence 635/667, higher = more signal.
The test system of test [9] is wheat germ agglutinin (Triticum aestivum), Alexa647-labelled. The test can be described thus: Alexa647-WGA lectin binding to printed small molecules – biochemical, small-molecule microarray, 635/667 nm fluorescence, artefact control for SMM control-protein annotation, profiling panel (AID 1140).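 Further: score merges 667 nm feature emission with signal to noise over triplicate slides.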 To be noted: WGA-A647 binding, 635 nm fluorescence, higher = more signal.

For test [10], the target named is Luciferin 4-monooxygenase (Photinus pyralis) (UniProt P08659). The test can be described thus: inhibition of purified Photinus pyralis luciferase – biochemical, luminescence, purified enzyme, 2006 set, primary screen (AID 1141).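 Further: cell-free assay with purified firefly luciferase at 100 ng per well in PBS; test concentration not given here.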 As to conditions: purified firefly luciferase, SteadyGlo luminescence, 30 min; higher = more signal, called active from +8 up or from −8 down.

Test [11] concerns Wnt5a (protein binding on small-molecule microarray). Description: small molecules binding Wnt5a protein – biophysical, small-molecule microarray, 635/667 nm fluorescence, primary screen (AID 1142).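 Further: fluorescence read at 667 nm with signal to noise per printed feature.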 To be noted: 635 nm fluorescence, higher = more signal.
Test [12] is described as follows: ATP-based viability of Huh7 replicon cells – cell-based, CellTiter-Glo luminescence, basal, 48 h, cytotoxicity control for HCV replication inhibitor project, primary screen (AID 1143).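 Further: Huh7 hepatoma cells carrying a hepatitis C replication reporter with no stimulus; test concentration not given here.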 As to conditions: higher = more signal, called active from +8 up or from −8 down.
Test [13] in a line: Pseudomonas biofilm growth suppression – PAO1 strain, BacTiter-Glo luminescence, LB-PBS, primary screen (AID 1144). To be noted: P. aeruginosa PAO1 biofilm, 12 h, higher = more signal.
Test [14] in a line: basal CRE-LacZ reporter activity in PC12 – cell-based, unstimulated, primary screen (AID 1145). To be noted: no forskolin, luminescence, 4.5 h, higher = more signal, called active from +8 up or from −8 down.
A short description of test [15]: forskolin-driven CRE-LacZ activity in PC12 – cell-based, CRE-LacZ reporter, forskolin-stimulated, primary screen (AID 1146).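 Further: PC12 cells with 6xCRE LacZ reporter stimulated by forskolin 10 µM; beta-galactosidase reporter signal reflecting CREB driven transcription.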 To be noted: luminescence, 4.5 h, higher = more signal, called active from +8 up or from −8 down.
The target of test [16] is Streptavidin (Streptomyces avidinii) (UniProt P22629). Description: compounds binding control protein streptavidin – biophysical, small-molecule microarray, 635/667 nm fluorescence, artefact control for SMM compound annotation, primary screen (AID 1147).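 Further: signal reflects streptavidin binding to arrayed compounds as a control protein.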 As to conditions: higher = more signal.
A short description of test [17]: probe aInhba binding on compound microarray – biochemical, small-molecule microarray, 635/667 nm fluorescence, primary screen (AID 1148).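 Further: score merges 667nm spot fluorescence with signal-to-noise for antibody binding to printed compounds.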 As to conditions: higher = more signal.
In test [18] the target is Torsin-1A (Homo sapiens) (UniProt O14656). The test can be described thus: TOR1A wild-type binding on microarray – cell lysate, small-molecule microarray, lysate, 635/667 nm, primary screen (AID 1149). As to conditions: COS7 hTOR1A-WT lysate, 635 nm fluorescence, higher = more signal.
For test [19] the target is unchanged. The test can be described thus: torsin A mutant lysate binding on microarrays – cell lysate, small-molecule microarray, COS7 lysate, 635/667 nm fluorescence, primary screen (AID 1150).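 Further: score pools 667 nm emission and signal to noise measuring lysate protein binding.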 As to conditions: COS7 hTOR1A mutant lysate, 635 nm fluorescence, higher = more signal.
For test [20], the system named is Sonic hedgehog protein (Shh). Description: Sonic hedgehog microarray binding compounds – biochemical, small-molecule microarray, 635/667 nm fluorescence, primary screen (AID 1151).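 Further: Shh protein binding to compounds spotted on small-molecule microarray slides; score combines spot fluorescence intensity with signal-to-noise across triplicate slides.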 To be noted: 635 nm fluorescence, higher = more signal.

Each structure is given as a SMILES string. Active and inactive are the calls of the source. Unless noted, how the calls were made is not given here.

Chain of Torsin-1A (Homo sapiens) (O14656 whole entry, looked up): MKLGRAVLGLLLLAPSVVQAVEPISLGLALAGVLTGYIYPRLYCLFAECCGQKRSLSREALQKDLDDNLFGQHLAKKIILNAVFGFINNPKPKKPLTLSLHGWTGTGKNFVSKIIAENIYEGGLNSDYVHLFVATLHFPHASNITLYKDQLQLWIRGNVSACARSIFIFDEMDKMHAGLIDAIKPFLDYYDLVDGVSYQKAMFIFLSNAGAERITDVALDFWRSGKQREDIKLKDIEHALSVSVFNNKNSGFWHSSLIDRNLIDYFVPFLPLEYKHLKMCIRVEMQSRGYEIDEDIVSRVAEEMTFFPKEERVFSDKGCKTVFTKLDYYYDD
Chain of Fibroblast growth factor 2 (Homo sapiens) (P09038 whole entry, looked up): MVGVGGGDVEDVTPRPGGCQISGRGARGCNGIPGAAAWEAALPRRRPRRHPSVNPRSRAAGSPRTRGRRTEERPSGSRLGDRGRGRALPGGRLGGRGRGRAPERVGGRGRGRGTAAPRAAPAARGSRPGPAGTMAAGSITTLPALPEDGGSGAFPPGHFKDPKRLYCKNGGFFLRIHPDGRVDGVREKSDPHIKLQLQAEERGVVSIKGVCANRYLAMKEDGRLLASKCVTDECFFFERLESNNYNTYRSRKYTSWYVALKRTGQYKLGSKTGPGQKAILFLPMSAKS
Chain of Luciferin 4-monooxygenase (Photinus pyralis) (P08659 whole entry, looked up): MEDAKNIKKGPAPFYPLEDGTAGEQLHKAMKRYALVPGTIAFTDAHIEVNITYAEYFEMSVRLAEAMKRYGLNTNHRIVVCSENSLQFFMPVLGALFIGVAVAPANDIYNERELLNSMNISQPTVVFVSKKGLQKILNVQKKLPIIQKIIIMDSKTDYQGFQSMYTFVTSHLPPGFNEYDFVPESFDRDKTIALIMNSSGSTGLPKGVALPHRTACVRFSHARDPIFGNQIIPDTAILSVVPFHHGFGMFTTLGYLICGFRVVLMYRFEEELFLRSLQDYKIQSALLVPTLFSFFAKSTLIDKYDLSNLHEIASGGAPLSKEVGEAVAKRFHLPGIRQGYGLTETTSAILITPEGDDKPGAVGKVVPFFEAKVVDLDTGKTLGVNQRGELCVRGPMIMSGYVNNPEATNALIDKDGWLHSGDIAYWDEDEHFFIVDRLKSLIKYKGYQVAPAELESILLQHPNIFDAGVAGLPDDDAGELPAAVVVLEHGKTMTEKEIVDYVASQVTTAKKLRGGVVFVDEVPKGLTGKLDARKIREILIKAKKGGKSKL
Chain of Focal adhesion kinase 1 (Homo sapiens) (Q05397 whole entry, looked up): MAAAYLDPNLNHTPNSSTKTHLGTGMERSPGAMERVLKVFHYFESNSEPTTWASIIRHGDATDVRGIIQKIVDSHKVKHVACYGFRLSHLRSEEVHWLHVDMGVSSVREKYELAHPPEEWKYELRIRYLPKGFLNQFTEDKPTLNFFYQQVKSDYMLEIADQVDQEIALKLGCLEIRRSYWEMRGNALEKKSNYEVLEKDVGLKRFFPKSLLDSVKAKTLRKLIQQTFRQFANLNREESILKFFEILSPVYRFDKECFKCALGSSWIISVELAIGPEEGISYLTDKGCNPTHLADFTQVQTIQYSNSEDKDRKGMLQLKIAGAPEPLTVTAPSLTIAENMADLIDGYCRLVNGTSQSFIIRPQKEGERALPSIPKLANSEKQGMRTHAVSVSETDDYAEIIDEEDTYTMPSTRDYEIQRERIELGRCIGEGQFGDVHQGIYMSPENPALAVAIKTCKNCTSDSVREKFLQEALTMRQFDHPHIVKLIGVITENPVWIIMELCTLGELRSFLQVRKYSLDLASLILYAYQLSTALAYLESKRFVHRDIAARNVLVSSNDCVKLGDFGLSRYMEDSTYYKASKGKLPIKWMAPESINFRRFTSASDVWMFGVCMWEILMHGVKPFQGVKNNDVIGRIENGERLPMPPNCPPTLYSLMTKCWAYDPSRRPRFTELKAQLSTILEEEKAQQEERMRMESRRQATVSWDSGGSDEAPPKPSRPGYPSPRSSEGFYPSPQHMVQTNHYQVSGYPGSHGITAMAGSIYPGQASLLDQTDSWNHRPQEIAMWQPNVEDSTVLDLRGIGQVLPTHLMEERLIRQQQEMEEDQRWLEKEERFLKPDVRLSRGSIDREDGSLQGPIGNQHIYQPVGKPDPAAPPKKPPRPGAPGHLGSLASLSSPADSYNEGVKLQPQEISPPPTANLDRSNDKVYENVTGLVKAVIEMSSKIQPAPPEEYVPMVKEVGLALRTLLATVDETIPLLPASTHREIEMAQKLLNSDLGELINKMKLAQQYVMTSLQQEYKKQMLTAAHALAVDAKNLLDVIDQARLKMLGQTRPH
Chain of Streptavidin (Streptomyces avidinii) (P22629 whole entry, looked up): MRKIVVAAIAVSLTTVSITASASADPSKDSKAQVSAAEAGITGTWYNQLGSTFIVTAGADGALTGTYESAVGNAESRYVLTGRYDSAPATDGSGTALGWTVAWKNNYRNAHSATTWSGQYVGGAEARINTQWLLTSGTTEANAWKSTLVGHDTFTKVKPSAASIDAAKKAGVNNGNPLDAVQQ
Chain of Follistatin (Homo sapiens) (P19883 whole entry, looked up): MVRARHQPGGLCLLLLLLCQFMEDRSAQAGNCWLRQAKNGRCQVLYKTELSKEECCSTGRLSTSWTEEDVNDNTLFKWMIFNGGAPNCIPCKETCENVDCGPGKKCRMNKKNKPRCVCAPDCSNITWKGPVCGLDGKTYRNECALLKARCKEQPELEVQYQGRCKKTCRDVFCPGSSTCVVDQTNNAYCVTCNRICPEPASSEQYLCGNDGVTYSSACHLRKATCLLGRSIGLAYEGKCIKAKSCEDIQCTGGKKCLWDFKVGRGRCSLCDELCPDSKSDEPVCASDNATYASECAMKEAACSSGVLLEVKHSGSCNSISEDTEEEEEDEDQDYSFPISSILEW

For the compound `CC(=O)n1cc(C(O)C2C=CC3C(=O)N(C)C(=O)C3N2Nc2ccccc2)c2ccccc21` (stereo not given), the composite z-score came out at 1.88 in test [1]; 1.11 in test [2]; 0.214 in [3]; 0.898 in test [4]; 1.12 in test [5]; 0.607 in test [6]. Moreover, the composite z-score came to 0.859 in test [8]; 0.809 in test [9]; 0.19 in test [11]; 1.13 in test [16]; 0.246 in test [17]; 0.383 in test [18]. The values for the composite z-score in [19] and in test [20] were 0.606 and 1.04, respectively. Also, the z-score in test [7] was -0.0732; in test [10], 0.376 (inactive); in [12], 1.08 (inactive); in [13] it was -0.114 (inactive); in [14], 0.0569 (inactive); in [15], -0.172 (inactive).

Turning to `COc1ccc([Si](C)(C)[C@@H]2[C@@H](CCO)O[C@]3(C(=O)N(Cc4ccc(N5C(=O)COc6ccccc65)cc4)c4ccccc43)[C@H]2C)cc1`, the composite z-score turned out to be 1.58 in [1]; 1.18 in test [2]; 0.571 in [3]; 0.814 in [4]; 0.59 in [5]; 0.621 in [6]. For the same compound, the composite z-score in test [8] worked out at 0.955; in test [9], 0.978; in test [11], 0.44; in test [16], 0.636; in test [17], 0.0261; in test [18], 0.436. Moreover, the composite z-score in test [19] came to 0.586; in [20], 1.57. Besides, the z-score in test [7] was -0.342; in test [10], 0.686 (inactive); in test [12] it was -7.31 (inactive); in test [13] it was -0.374 (inactive); in [14], 0.804 (inactive); in test [15] it was 2.02 (inactive).

Turning to `C=CCNC(=O)[C@H]1[C@@H]2C(=O)O[C@@H](c3ccccc3)[C@@H](c3ccccc3)N2[C@@H](c2ccccc2OCCO)[C@]12C(=O)Nc1ccc(C#CC3=CCCCC3)cc12`, the composite z-score came to 0.971 in test [1]; 1.17 in test [2]; 0.26 in test [3]; 0.783 in [4]; 1.16 in test [5]; 1.21 in test [6]. Moreover, the composite z-score is 0.681 in test [8]; 0.394 in test [9]; 0.291 in test [11]; 0.0808 in test [16]; 0.0074 in [17]; 1.23 in test [18]. In addition, the composite z-score came out at 1.14 in test [19] and 1.61 in test [20]. For the same compound, the z-score in test [7] is -0.856; in [10], -1.19 (inactive); in [12] it was -6.47 (inactive); in test [13], 1.64 (inactive); in [14], 0.484 (inactive); in [15], 1.05 (inactive).

In the case of `CCCCN1CC=CC23O[C@@H]4/C=C\CCC(C)OC(=O)C4[C@H]2C(=O)N(CCCCCO)[C@@H]3C1=O` (stereo not given in full), the composite z-score in test [1] was -0.383; in test [2], -0.69; in test [3], -0.883; in [4] it was -0.773; in test [5] it was -1.13; in [6], -0.781. Besides, the composite z-score in [8] was -0.234; in test [9], -0.245; in test [11] it was -0.612; in test [16] it was -1.24; in test [17], -0.246; in [18], -1.6. Moreover, the figures for the composite z-score in [19] and in test [20] were -1.78 and -0.0223, respectively. The z-score in test [7] is -0.175; in test [10], 0.762 (inactive); in test [12], 0.0396 (inactive); in test [13] it was -0.398 (inactive); in [14], 0.191 (inactive); in [15], -0.0864 (inactive).

For the compound `CCCCCC1=C2CNC(CCC)(C(=O)OC)C=C2C(C)C1=O` (stereo not given), the composite z-score in test [1] is -0.252; in [2], 0.859; in test [3], 0.682; in test [4], -0.288; in [5], -0.249; in [6], 0.0833. For the same compound, the composite z-score was -0.444 in [8]; -0.0925 in [9]; 0.0324 in test [11]; 0.441 in test [16]; 0.345 in test [17]; -0.449 in test [18]. Also, the composite z-score in [19] worked out at 0.0188; in test [20], 0.368. The z-score is 0.424 in [7]; 0.443 (inactive) in test [10]; -0.86 (inactive) in test [12]; 0.617 (inactive) in [13]; -0.751 (inactive) in test [14]; 0.974 (inactive) in test [15].

Turning to `CN1C(=O)C2C=CC(C(O)C3CCCCC3)N(Nc3ccc([N+](=O)[O-])cc3[N+](=O)[O-])C2C1=O` (stereo not given), the composite z-score in test [1] turned out to be 1.08; in [2] it was 1.25; in test [3], 0.622; in test [4], 1.02; in [5], 1.07; in test [6], 0.0734. Besides, the composite z-score in test [8] was 0.182; in [9], 0.497; in test [11], 0.326; in test [16], 1.2; in test [17] it was -0.024; in test [18], 1.27. In addition, the composite z-score in test [19] was 1.04; in [20], -0.0056. For the same compound, the z-score in test [7] was 1.37; in test [10] it was 0.799 (inactive); in test [12] it was 0.729 (inactive); in test [13], 1.17 (inactive); in test [14] it was 0.626 (inactive); in test [15], 1.37 (inactive).
